Results: PubChem BioAssay (NCI)
Compounds without any hit were thinned out: in the full panel of roughly 83,000, 20% have a hit.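 Results are percent growth after 48 hours of single-concentration exposure. 100 means growth as in untreated cells, lower positive values show inhibition; negative values down to -100 show cell death.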 Active and inactive are the calls of the source. The calls were made as follows: active = growth percent below 10; inactive = the rest.

Tests used:
Experiment in all cases: NCI-60 one-dose screen, 48 h (100 = growth as untreated, 0 = no growth, -100 = all killed)
Conditions in all cases: 10 µM unless noted
DU-145 prostate = system: DU-145 prostate
K-562 leukemia = system: K-562 leukemia
MALME-3M melanoma = system: MALME-3M melanoma
MDA-MB-231 breast = system: MDA-MB-231 breast
RXF 393 renal = system: RXF 393 renal
SF-268 CNS = system: SF-268 CNS
SF-295 CNS = system: SF-295 CNS
SF-539 CNS = system: SF-539 CNS
UACC-257 melanoma = system: UACC-257 melanoma
M14 melanoma = system: M14 melanoma

Measured: growth

O=C(c1ccc(F)c(F)c1Nc1ccc(I)cc1F)N1CC(O)([C@@H]2CCCCN2)C1
inactive: DU-145 prostate 46.3% | SF-268 CNS 44.6% | SF-295 CNS 54.9% | SF-539 CNS 29.2%
active: K-562 leukemia -26.8% | MALME-3M melanoma -21.8% | MDA-MB-231 breast 0.9% | RXF 393 renal -32.3% | UACC-257 melanoma -10.8% | M14 melanoma -30.6%

N[C@@H]1CCCN(c2c(/C=C3\SC(=O)NC3=O)cccc2-c2ccccc2)C1
active: SF-295 CNS 5.44% | SF-539 CNS -24.7%
inactive: DU-145 prostate 70.4% | K-562 leukemia 33.1% | MALME-3M melanoma 55.6% | MDA-MB-231 breast 55.8% | RXF 393 renal 54.6% | SF-268 CNS 43% | UACC-257 melanoma 44.7% | M14 melanoma 54.3%

CS(=O)(=O)N1CCN(Cc2cc3nc(-c4cccc5[nH]ncc45)nc(N4CCOCC4)c3s2)CC1
inactive: DU-145 prostate 18.8% | K-562 leukemia 64% | MDA-MB-231 breast 51.5% | SF-268 CNS 30.3% | UACC-257 melanoma 14.7% | M14 melanoma 40%
active: MALME-3M melanoma 1.98% | RXF 393 renal -23.3% | SF-295 CNS 3.4% | SF-539 CNS -2.44%

CC(C)(O)CC(=O)NCCn1ccc2ncnc(Nc3ccc(Oc4cccc(C(F)(F)F)c4)c(Cl)c3)c21
inactive: DU-145 prostate 27.4% | MDA-MB-231 breast 11.9% | SF-268 CNS 29.3% | SF-295 CNS 31%
active: K-562 leukemia 4.49% | MALME-3M melanoma -8.01% | RXF 393 renal 3.66% | SF-539 CNS 8.28% | UACC-257 melanoma -26.8% | M14 melanoma -1.37%

CO[C@H]1C[C@@H]2CC[C@@H](C)[C@@](O)(O2)C(=O)C(=O)N2CCCC[C@H]2C(=O)O[C@H]([C@H](C)C[C@@H]2CC[C@@H](OP(C)(C)=O)[C@H](OC)C2)CC(=O)[C@H](C)/C=C(\C)[C@@H](O)[C@@H](OC)C(=O)[C@H](C)C[C@H](C)\C=C/C=C/C=C/1C
inactive: DU-145 prostate 46% | K-562 leukemia 48.4% | MALME-3M melanoma 40.4% | MDA-MB-231 breast 71.7% | RXF 393 renal 18.9% | SF-268 CNS 62.9% | SF-295 CNS 23.5% | SF-539 CNS 41.8% | UACC-257 melanoma 30.7% | M14 melanoma 66.4%

CC#CC(=O)N1CCC[C@H]1c1nc(-c2ccc(C(=O)Nc3ccccn3)cc2)c2c(N)nccn12
inactive: DU-145 prostate 89.1% | K-562 leukemia 77.2% | MALME-3M melanoma 99% | MDA-MB-231 breast 90.3% | RXF 393 renal 93.3% | SF-268 CNS 79.5% | SF-295 CNS 89.9% | SF-539 CNS 95.4% | UACC-257 melanoma 57.7% | M14 melanoma 83.1%

CCN1CCN(CCCN(C[C@H]2Cc3ccccc3CN2)[C@H]2CCCc3cccnc32)CC1
inactive: DU-145 prostate 96.7% | K-562 leukemia 63.5% | MALME-3M melanoma 113% | MDA-MB-231 breast 77.4% | RXF 393 renal 93.8% | SF-268 CNS 75.9% | SF-295 CNS 90.7% | SF-539 CNS 94.2% | UACC-257 melanoma 80.4% | M14 melanoma 87.3%

NC1(c2ccc(-c3nc4ccn5c(=O)[nH]nc5c4cc3-c3ccccc3)cc2)CCC1
inactive: DU-145 prostate 60.9% | MDA-MB-231 breast 37.4% | SF-268 CNS 52.3%
active: K-562 leukemia -16.8% | MALME-3M melanoma -70.8% | RXF 393 renal -21.7% | SF-295 CNS -65.5% | SF-539 CNS -80.9% | UACC-257 melanoma -67.6% | M14 melanoma -66.5%

CC[C@@H]1C(=O)N(C)c2cnc(Nc3ccc(C(=O)NC4CCC(N5CCN(CC6CC6)CC5)CC4)cc3OC)nc2N1C(C)C (stereo not given in full)
active: K-562 leukemia -6.16% | MALME-3M melanoma -80.6% | MDA-MB-231 breast 5.19% | RXF 393 renal -30.4% | SF-295 CNS -36.2% | SF-539 CNS -85.7% | UACC-257 melanoma -67.3% | M14 melanoma -57.7%
inactive: DU-145 prostate 14.6% | SF-268 CNS 11.2%

COc1ccc(/C(C)=C(\c2ccc(Cl)cc2)c2ccc(OCCN3CCCCCC3)cc2)cc1
inactive: DU-145 prostate 70.1% | K-562 leukemia 10.4% | MALME-3M melanoma 51.9% | MDA-MB-231 breast 57.4% | RXF 393 renal 69.5% | SF-268 CNS 72.3% | SF-295 CNS 54.6% | SF-539 CNS 56.8% | UACC-257 melanoma 58.3% | M14 melanoma 60%

COc1cc(F)c(F)c(Nc2ccc(I)cc2F)c1NS(=O)(=O)C1(C[C@H](O)CO)CC1
inactive: DU-145 prostate 51.2% | K-562 leukemia 21.9% | MDA-MB-231 breast 23% | SF-268 CNS 52.9% | SF-295 CNS 59.9% | SF-539 CNS 53.5%
active: MALME-3M melanoma 0.42% | RXF 393 renal -2.17% | UACC-257 melanoma -12.7% | M14 melanoma 7.68%

O=C(O)c1ccc2c(c1)nc(Nc1cccc(Cl)c1)c1ccncc12
active: K-562 leukemia 8.63% | MALME-3M melanoma -10.2% | MDA-MB-231 breast 3.58% | RXF 393 renal -9.7% | SF-295 CNS 6.7% | SF-539 CNS -23.8% | UACC-257 melanoma -7.85% | M14 melanoma -0.117%
inactive: DU-145 prostate 33.7% | SF-268 CNS 14.8%

COc1ccc2c(c1)cn1c3ccc(O)cc3nc(N)c21
active: RXF 393 renal 3.22% | SF-539 CNS -23.2%
inactive: DU-145 prostate 24.1% | K-562 leukemia 11.1% | MALME-3M melanoma 31.2% | MDA-MB-231 breast 23.6% | SF-268 CNS 31.6% | SF-295 CNS 21.9% | UACC-257 melanoma 60.4% | M14 melanoma 10.4%

Cc1nc(Nc2n[nH]c3c2CN(C(=O)N[C@H](CN(C)C)c2ccccc2)C3(C)C)c2sccc2n1
active: DU-145 prostate 6.06% | K-562 leukemia 4.69% | MALME-3M melanoma -71.4% | MDA-MB-231 breast -29.1% | RXF 393 renal -77.3% | SF-268 CNS -18.4% | SF-295 CNS -3.9% | SF-539 CNS -54.8% | UACC-257 melanoma -54.6% | M14 melanoma -54.8%

Cc1cc(-c2cc(OC(=O)c3ccccc3)ccc2Cl)cc2nnc(Nc3ccc(OCCN4CCCC4)cc3)nc12
inactive: DU-145 prostate 83.2% | MALME-3M melanoma 79.2% | MDA-MB-231 breast 70.6% | RXF 393 renal 59.3% | SF-268 CNS 92.8% | SF-295 CNS 92.7% | SF-539 CNS 87.1% | UACC-257 melanoma 52.1%
active: K-562 leukemia -21.5% | M14 melanoma -8.09%

NC(=O)c1c(OCc2c(F)cc(Br)cc2F)nsc1NC(=O)NCCCCN1CCCC1
active: K-562 leukemia -46.8% | MALME-3M melanoma -79.8% | MDA-MB-231 breast -38.1% | RXF 393 renal -81.9% | SF-295 CNS -81% | SF-539 CNS -92% | UACC-257 melanoma -80.3% | M14 melanoma -76.1%
inactive: DU-145 prostate 22.6% | SF-268 CNS 11.7%

CN1CCN(CCCOc2cccc3nc(Nc4ccc(Cl)c(C(F)(F)F)c4)ccc23)CC1
inactive: MALME-3M melanoma 34.1% | RXF 393 renal 14.7% | SF-268 CNS 28.3% | UACC-257 melanoma 59.3%
active: DU-145 prostate 4.82% | K-562 leukemia -41.3% | MDA-MB-231 breast -44.5% | SF-295 CNS -11% | SF-539 CNS 7.03% | M14 melanoma -54.6%

Cc1cc(Oc2ccccc2)ccc1Nc1ncnc2ccc(-c3cnc(Cl)c(NS(C)(=O)=O)c3)cc12
active: MALME-3M melanoma 0.126% | RXF 393 renal -31.6% | SF-295 CNS 5.34% | SF-539 CNS -15.3% | UACC-257 melanoma 6.42%
inactive: DU-145 prostate 32.1% | K-562 leukemia 54.3% | MDA-MB-231 breast 17.4% | SF-268 CNS 35.4% | M14 melanoma 19.5%

CCOc1cc2ncc(C#N)c(Nc3ccc(OCc4ccccn4)c(Cl)c3)c2cc1NC(=O)/C=C/CN(C)C
inactive: SF-295 CNS 54.1% | SF-539 CNS 22% | UACC-257 melanoma 52.8%
active: DU-145 prostate 4.49% | K-562 leukemia -47.5% | MALME-3M melanoma -72.3% | MDA-MB-231 breast -40% | RXF 393 renal -77.4% | SF-268 CNS -36.7% | M14 melanoma -82.4%

O=C1C=CC2(NN=C(c3ccccc3)N2c2ccccc2)c2cccc(O)c21 (stereo not given)
inactive: DU-145 prostate 35.7% | K-562 leukemia 28.6% | MALME-3M melanoma 11.6% | MDA-MB-231 breast 75.6% | RXF 393 renal 120% | SF-268 CNS 49.4% | SF-295 CNS 17.1% | SF-539 CNS 25.4%
active: UACC-257 melanoma 3.12% | M14 melanoma 8.81%

C[C@H](NC(=O)c1c(N)nn2cccnc12)c1cc2cccc(C#Cc3cnn(C)c3)c2c(=O)n1-c1ccccc1
inactive: DU-145 prostate 34.6% | K-562 leukemia 17.4% | MALME-3M melanoma 50.1% | MDA-MB-231 breast 37.8% | SF-268 CNS 25.3% | SF-295 CNS 11.6% | SF-539 CNS 21.7% | UACC-257 melanoma 39.1% | M14 melanoma 29.5%
active: RXF 393 renal -16%

CN(C)C1CCN(C(=O)c2ccc(NC(=O)Nc3ccc(-c4nc(N5CCOCC5)nc(N5CCOCC5)n4)cc3)cc2)CC1
active: DU-145 prostate 2.99% [2.5 µM] | MALME-3M melanoma -34.1% [2.5 µM] | RXF 393 renal -40.4% [2.5 µM] | SF-295 CNS -31.1% [2.5 µM] | SF-539 CNS -53% [2.5 µM] | UACC-257 melanoma -40% [2.5 µM] | M14 melanoma 7.46% [2.5 µM]
inactive: K-562 leukemia 14.4% [2.5 µM] | MDA-MB-231 breast 17.2% [2.5 µM] | SF-268 CNS 10.6% [2.5 µM]

Brc1ccc([I+]c2ccc(Br)cc2)cc1
active: K-562 leukemia 9.03% | SF-268 CNS -56.7%
inactive: DU-145 prostate 52.6% | MALME-3M melanoma 35.7% | MDA-MB-231 breast 15.1% | RXF 393 renal 40.6% | SF-295 CNS 27.5% | SF-539 CNS 27.3% | UACC-257 melanoma 27% | M14 melanoma 10.3%

CS(=O)(=O)N1CCc2c(-c3cnc(N)nc3)nc(N3CCOCC3)nc21
inactive: DU-145 prostate 13.5% | K-562 leukemia 22.3% | MDA-MB-231 breast 30.4% | SF-268 CNS 14.7% | M14 melanoma 10.4%
active: MALME-3M melanoma -17.6% | RXF 393 renal -36.2% | SF-295 CNS -34.7% | SF-539 CNS -45.1% | UACC-257 melanoma -18%

COc1cc2c(Oc3ccc4[nH]c(C)cc4c3F)ncnc2cc1OCCCN1CCCC1
inactive: DU-145 prostate 96.8% | K-562 leukemia 71.2% | MALME-3M melanoma 101% | MDA-MB-231 breast 104% | RXF 393 renal 74.7% | SF-268 CNS 72.2% | SF-295 CNS 97.7% | SF-539 CNS 45.2% | UACC-257 melanoma 98.8% | M14 melanoma 92.8%

CC(C)(C)OC(=O)N1CCC(O)[C@@H](O[Si](c2ccccc2)(c2ccccc2)C(C)(C)C)[C@H]1/C=C/c1ccccc1 (stereo not given in full)
inactive: DU-145 prostate 57.6% | K-562 leukemia 38.7% | MALME-3M melanoma 47.3% | MDA-MB-231 breast 49.5% | SF-268 CNS 52.5% | SF-295 CNS 36.7% | SF-539 CNS 57.1% | UACC-257 melanoma 40.8% | M14 melanoma 50%
active: RXF 393 renal 6.38%
